Screening data deposited in PubChem BioAssay by several laboratories.
In the library only some 4.1% were active in any assay of this set; here they are far more common.
Shn3 inh set2 – reduction of Shn3 3'UTR firefly luciferase signal, primary screen, Schnurri-3 inhibitor project, cell-based, Clone20 osteoblasts, set 2 | Clone20 osteoblast Shn3 3'UTR firefly luciferase, 24 h | inhibition, % at 12.5 µM | 360,000 compounds, 0.52% hits;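 active = mean inhibition of at least 75% with every replicate also reaching 75%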;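 note: 0% = median of neutral control wells and 100% = pilot-screen positive control compound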
LMP1 NFkB inh – EBV LMP1-driven NF-kappaB luciferase reporter inhibitors, primary screen, cell-based, luminescence, single point | 350,000 compounds, 0.69% hits | LMP1-induced NF-kappaB luciferase reporter cells | inhibition, % at 12.5 µM | AID 504558, 2011; in the data active = inhibition above about 41%;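 note: 0% = neutral control wells and 100% = reference inhibitor control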
TRPM1 prom inh – inhibitors of MITF-dependent TRPM1 promoter reporter, primary screen, cell-based, SK-MEL-5, single point, luciferase; SK-MEL-5 TRPM1 promoter luciferase, 24 h; inhibition, % at 12.5 µM; 330,000 compounds, 0.83% hits;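 active = mean inhibition across replicates of 60% or more, whatever share of single replicates reaches that level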
TWEAK-Fn14 inh – inhibitors of TWEAK-Fn14 signaling, primary screen, luciferase reporter cells, uHTS. TWEAK-stimulated Fn14 reporter cells, luciferase luminescence, 8 h. inhibition, % at 10 µM. 360,000 compounds, 2% hits. AID 1159606, 2016; in the data active = inhibition above about 50%
TROY NFkB inh – inhibitors of TROY-driven NF-kB signaling, primary screen, Q293 LMP1-TROYcd cells, NF-kB luciferase, uHTS; Q293 LMP1-TROYcd NF-kB luciferase reporter, 4 h; inhibition, % at 10 µM; 360,000 compounds, 0.98% hits;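 active = compounds whose plate-normalised and pattern-corrected inhibition of the luciferase reporter signal at the single screening dose is 50% or more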
Peg3 promoter – Peg3 promoter-driven luciferase inhibitors, primary screen, cell-based, HeLa, luciferase luminescence | HeLa PEG-Prom luciferase reporter, overnight | 360,000 compounds, 1.7% hits | inhibition, % at 20 µM;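 active = inhibition of at least 50% at 20 µM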
Numbers without * were called inactive; nt = not tested or not shown.

SMILES	Shn3 inh set2	LMP1 NFkB inh	TRPM1 prom inh	TWEAK-Fn14 inh	TROY NFkB inh	Peg3 promoter
COC(=O)c1cc2c(n1S(=O)(=O)c1ccc(C)cc1)C(=O)C(=O)c1[nH]cc(C(=O)OCc3ccccc3)c1-2	92*	88*	108*	103*	65*	89*
Cc1ccc(CN2C(=O)CCC2C(=O)NCCCN2CCC(C)CC2)cc1 (stereo not drawn)	-66	50*	-6	-18	13	6
CCOC(=O)N1CCN(C(=O)c2cccc(S(=O)(=O)Nc3ccccc3Cl)c2)CC1	-3	2	nt	-5	10	5
COc1ccc2nc(/C(C#N)=C\c3ccc(Oc4ccc([N+](=O)[O-])cn4)cc3)[nH]c2c1	25	3	-9	-12	19	81*
CC(=O)NC12CC3CC(C1)CC(C(=O)OCC(=O)c1cc(C)n(C)c1C)(C3)C2	-15	14	-26	1	-20	-205
O=C(c1cccs1)N1CCN=C1SCc1ccccc1	1	2	-15	-1	-2	-4
Cc1c(S(=O)(=O)N2CCCCC2)c(=O)n(C)c(=O)n1C	4	-3	-17	8	-24	-3
CS(=O)(=O)N(CC(=O)NCCc1ccccc1)c1cccc([N+](=O)[O-])c1	-9	-11	-24	-5	-2	-26
COc1cccc(CN(C)C(=O)COc2ccc(C(=O)c3ccc(Cl)cc3)cc2)c1OC	14	4	-3	18	31	27
CNC(=O)c1sc(N2N=C3/C(=C\c4ccccc4)CCCC3C2c2ccccc2)nc1C (stereo not drawn)	33	11	10	84*	48	36
O=C(Cc1ccc(Cl)cc1)OCc1nnc(-c2ccccc2)o1	2	-3	-1	-22	-3	-12
OC(c1cccc(Cl)c1)c1ncc(-c2ccc(Oc3ccccc3)cc2)[nH]1 (stereo not drawn)	0	nt	nt	-2	6	54*
c1csc(C2=Nn3c(nnc3-c3ccncc3)SC2)c1	24	-1	-13	69*	47	-12
CCOC(=O)C1=NOC2C3CC(C12)C1C(=O)N(CCc2ccc(OC)c(OC)c2)C(=O)C31 (stereo not drawn)	11	-9	-6	-2	-3	-2
O=[N+]([O-])c1ccc(N2CCN(CC3CCCCC3)CC2)cc1	-23	10	-2	-3	10	6
Cc1ccc2nc(/C(C#N)=C\c3ccc(Oc4ccc([N+](=O)[O-])cn4)cc3)[nH]c2c1	24	15	-2	-12	-18	19
Cc1cccc(NC(=S)NCC(C)CSc2ccc(Cl)cc2)c1 (stereo not drawn)	1	-3	0	0	52*	30
Cn1nc(C(=O)Nc2ccc3c(c2)OCCO3)cc1C(=O)O	7	17	-3	72*	61*	43
O=C(COC(=O)c1ccc[nH]c1=O)Nc1ccc(S(=O)(=O)N2CCCC2)cc1	-1	3	5	10	56*	18
CCCCN1C(=O)C2(OCCCO2)c2cccc(C)c21	-13	-6	3	100*	2	17
CC(C)(C)N=C1NC(=NC(C)(C)C)c2ccccc21	-3	-1	-3	53*	-23	10
CCCOc1cccc(C2C(C(=O)c3cccs3)=C(O)C(=O)N2Cc2cccnc2)c1 (stereo not drawn)	-2	5	9	1	-27	6
CCC(c1ccc(O)cc1)C(CC)c1ccc(O)cc1 (stereo not drawn)	8	-6	12	4	52*	33
CCCCCCC(=O)N(O)C1CC(=O)N(Cc2ccccc2)C1=O (stereo not drawn)	-23	52*	5	-80	-16	35
C=C1C(=O)O[C@H]2C[C@H]1[C@@H](OC(C)=O)C/C(C)=C/CC/C(C)=C\CC[C@]2(C)O	71	48*	99*	86*	43	89*
CCCc1nc2ccccc2c(C(=O)N(CC)CC(=O)NCc2cccs2)c1CC	4	-6	2	-6	-36	-1
Cc1c(C#N)c(NC(=O)CCl)n(Cc2ccccc2)c1C	95*	-40	81*	19	25	53*
N#Cc1c(NCCN)nc(-c2ccco2)c2c1CCCC2	10	78*	-3	-24	-3	9
